For 52 molecules, INHIBITION results are on record in ChEMBL document CHEMBL4513216, “Probing the Open Global Health Chemical Diversity Library for Multistage-Active Starting Points for Next-Generation Antimalarials” (ACS Infect Dis, 2020).

Screen size: about 69,000 compounds; about 8,600 (12%) showed an effect of 50% or more. What follows is part of a selection rich in strong results, with near analogues and random picks from the rest.

This assay deals with Plasmodium berghei. The assay can be described thus: Screen against P. berghei liver stage (PbLuc), transformed with Luciferase, at 10uM. In kind it is functional, HepG2. To be noted: tested at 10 uM.
As to `CC1CCCN(Cc2c(C3CCOCC3)[nH]c3ncccc23)C1` (configuration not stated), the INHIBITION is 59.7%.
As for `CS(=O)(=O)NC(=O)c1ccn(-c2ccc(Cl)c(Cl)c2)n1`, the figure is -43.9%.
For the molecule `Cc1cc2cc(C(=O)N[C@@H]3CC[C@@H](N4CCCC4)[C@@H]3O)ccc2o1`, the INHIBITION came out at 26.3%.
For the molecule `COCCN1CCCn2cnc(CNC3CCCC3)c2C1`, the INHIBITION is on record as 55.5%.
Consider `CN(C)c1nccc(C2CCCN(C(=O)CO)C2)n1` (configuration not stated), for which the INHIBITION came to 23.2%.
Regarding `CN(C)S(=O)(=O)c1csc(C(=O)N2CCSCC2)c1`, the INHIBITION amounted to 65.6%.
As to `OC[C@H]1CN(Cc2c(Cl)cncc2Cl)C[C@H]1CN1CCOCC1`, the INHIBITION is -37.9%.
As to `CN(C)C(=O)N1CC2(CCN(S(=O)(=O)C3CC3)CC2)c2ccccc21`, the INHIBITION is reported as 38.2%.
For `Cn1cc(N2CC3(CCN(Cc4nccn4C)C3)CC2=O)cn1` (configuration not stated) the value was 14.8%; for `CC(=O)N1CC[C@@]2(C(=O)Nc3ccccc3)CCN(S(C)(=O)=O)CC[C@@H]12`, 41.2%; for `Cc1nc(C)c(C(=O)NCCOc2ccc(C(F)(F)F)cn2)o1`, 64.4%.
On to `CC(C)c1nnc(CCC(=O)N2CCOC(c3cnccn3)C2)o1` (configuration not stated), for which the INHIBITION turned out to be 11.8%.
In the case of `Cc1cnc(N2CC[C@@H]3O[C@@H](COCc4ccccn4)CC[C@@H]32)nc1`, the INHIBITION is 41.6%.
Take `CCN1CC2(CC1=O)CN(Cc1cnn(C)c1)CCN(C(=O)C(C)C)C2` (configuration not stated): the INHIBITION was 9.54%.
Regarding `CC(C)(C)c1cc(=O)[nH]c(-c2ccccc2CN2CCCCCC2)n1`, the INHIBITION was determined as -7.65%.
As for `COC(=O)COn1c(SC(C)C)nc2ccccc2c1=O`, the figure is 28.3%; as for `COC(=O)N1CC2=CC(C)(C)COc3ccc(OC)c(c32)C1`, 63.1%.
Consider `Cc1cccc(C)c1NC(=O)CN(C)C(C)c1nc(C(C)(C)C)no1` (configuration not stated), for which the INHIBITION is recorded as 34.6%.
Regarding `CN(C)CCNC(=O)c1ccccc1NC(=O)c1cc(Cl)ccc1Cl`, the INHIBITION worked out at 44.4%.
As to `Cc1nc(-c2cccnc2)ncc1C(=O)N1CCCCC(N)C1` (configuration not stated), the INHIBITION is 55.6%.
For `Cc1nc(CN2CCCn3cnc(COCC4CC4)c3C2)cs1`, the INHIBITION is 4.02%.
As for `CN(C(=O)Cc1coc(-c2ccccc2)n1)C1(C#N)CCC1`, the INHIBITION was found to be 78.3%.
With `COc1ccc(C2c3c(N)nc(SC)nc3N=C3CCCC(=O)C32)cc1` (configuration not stated), the INHIBITION came to 21.7%.
For `Cc1ccc(-c2nc(CC3CCN(C)CC3)no2)cc1N1CCNC1=O` the value was 14.1%; for `CN1CC(=O)N(c2ccsc2)CC12CCN(C(=O)Nc1ccccc1)C2` (configuration not stated), 1.94%; for `CCn1cc(Br)c(C(=O)NCc2cnn(C)c2)n1`, -13.2%.
Consider `Cc1c(S(=O)(=O)N2CCCC2c2nnc(-c3ccsc3)o2)cnn1C` (configuration not stated), for which the INHIBITION is 0.4%.
For `Nc1cc(C(=O)N2CCCC3(C=Cc4ccccc4O3)CC2)ccn1` (configuration not stated) the value was 34.8%.
For `Cc1nnc(CN(Cc2ccco2)Cc2cccc3c2OCO3)n1C` the value was -16.4%; for `Cc1ccsc1CN(CCCO)Cc1nc2ccccc2[nH]1`, 23.2%; for `CC(O)CN1CCN(C(=O)c2sccc2C2CC2)CC1` (configuration not stated), -1.14%.
As for `CCC1CCCCN1C(=O)Cn1cnc(C#N)n1` (configuration not stated), the figure is 47.9%; as for `CSCc1nc(CNC(=O)c2cnn(C(C)C)c2)cs1`, 55%.
Consider `O=C(Nc1cnn(C2CCOCC2)c1)c1ccc2c(c1)OCO2`, for which the INHIBITION came out at -38.6%.
As for `CC(NC(=O)NCCCn1cncn1)c1ccc(C(F)(F)F)cc1` (configuration not stated), the figure is -16.88%.
For `Cc1nc(CN2CCCC(C)(CO)C2)no1` (configuration not stated), the INHIBITION is 68.1%.
Regarding `C[C@@H]1CN(CCCOc2ccc(F)cc2)CC[C@@]1(O)C1CCOCC1`, the INHIBITION worked out at 7.24%.
Consider `CN(C)CCN1C(=O)CCCC12CCCN(Cc1ccc[nH]1)C2` (configuration not stated), for which the INHIBITION is given as 26%.
For `CNC(=O)CS(=O)(=O)C1CCN(S(=O)(=O)c2cccc(Cl)c2C)CC1` the value was 80%; for `Cc1noc(C)c1CN1CCn2cc(CNc3ccccn3)nc2C1`, 88.1%.
`CN(Cc1ccccc1)C1COC2(CCN(Cc3nccs3)CC2)C1` (configuration not stated): the INHIBITION was 37%.
On to `CN1CCN(c2ccccc2CNC(=O)Cc2cccc(F)c2)CC1`, for which the INHIBITION is reported as 30.3%.
`CC1(C)CCN(Cc2ccccc2-c2nc(C(C)(C)C)cc(=O)[nH]2)C1`: the INHIBITION was 57.3%.
`Cc1nc(C)c(CN2CCOC[C@H](Oc3ccc(S(C)(=O)=O)cc3)C2)s1`: the INHIBITION was found to be 26.4%.
For `COc1cccc(-c2ncc(CN3CC[C@@H]4CC[C@H](C3)N4)s2)c1` the value was 46.1%.
On to `O=C(NCc1nn(-c2ccccc2)c2c1CCC2)NC1CC1`, for which the INHIBITION is recorded as 30.2%.
As to `Cc1nc(C)n(CC2CCCN2Cc2nc(-c3ccoc3)no2)n1` (configuration not stated), the INHIBITION is 7.925%.
As for `Fc1ccc(OCCCN2CCOC(Cn3cncn3)C2)cc1` (configuration not stated), the INHIBITION came to 19.4%.
As for `CN(Cc1ccc(-n2ccnc2)cc1)CC1CCCN1c1cccnn1` (configuration not stated), the figure is -12.1%; as for `COCC(=O)N1CC[C@@H]2O[C@H](COCc3ccncc3)CC[C@@H]21`, 33.5%.
Turning to `O=S(=O)(N1CCCCCC1)N1CCc2sccc2C1`, the INHIBITION is 20.8%.
`NC(=O)C1CCN(C(=O)c2ccn(-c3ccc(F)cc3)n2)CC1`: the INHIBITION was -66.9%.
